Compound activity as filed in PubChem BioAssay.
In the library only some 2.4% were active in any assay of this set; here they are far more common.
Pol beta inh – DNA polymerase beta (human) inhibition. Pol beta primer extension/strand displacement, fluorescence kinetic. P06746. 340,000 tested, 1.3% active. Potency, µM (titrated, usually from 114 µM), for inactives: top-dose activity change, negative = inhibition, actives largely listed as inhibitors; also: % is scaled to controls: 0 for no effect and ±100 for the full control effect
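Curves were derived by four-parameter Hill fits of normalized qHTS data. The kinetic fluorescent primer-extension read was taken at 0 and 10 min after 50 nM substrate, following a 15 min room-temperature preincubation of 10 nM enzyme with compounds.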
TDP1 block – TDP1 (human) enzyme inhibition; recombinant TDP1, AlphaScreen DNA substrate cleavage; AID 485290; Potency, µM (series often up to 130 µM), for inactives: top-dose activity change, negative = inhibition, hits mostly inhibitors; Q9NUW8; 350,000 tested, 0.28% active; also: % is scaled to controls: 0 for no effect and ±100 for the full control effect; nearly all actives have a fitted effect of over 40% in size
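AlphaScreen read-out: signal falls as enzyme removes the 3' tyrosine-FITC from a 5'-biotinylated DNA oligo (15 nM, 5 min, RT). Enzyme was E. coli-made recombinant Tdp1 at 1 nM, exposed to compound for 15 min beforehand; beads 10 ug/ml, 10 min.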
Pol eta inh-1 – inhibitors of human DNA polymerase eta; 390,000 tested, 1.2% active; Potency, µM (highest dose often 114 µM), for inactives: at the top dose activity change, negative = inhibition, hits mostly inhibitors; Q9Y253; AID 588591; recombinant Pol eta, fluorescent DNA replication assay; also: % is scaled to controls: 0 for no effect and ±100 for the full control effect
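Fluorescent replication assay: 50 nM final substrate added after a 15 min room-temperature compound preincubation with 10 nM enzyme. Signal taken at 0 min and again at 10 min.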
POLI inh – blocks human DNA polymerase iota activity; Potency, µM (highest dose often 115 µM), for inactives: top-dose activity, negative = inhibition, most hits filed as inhibitors; Q9UNA4; Pol iota fluorescent replication assay, 10 min; 390,000 tested, 1% active
Target sequence (Q9UNA4 whole entry, looked up): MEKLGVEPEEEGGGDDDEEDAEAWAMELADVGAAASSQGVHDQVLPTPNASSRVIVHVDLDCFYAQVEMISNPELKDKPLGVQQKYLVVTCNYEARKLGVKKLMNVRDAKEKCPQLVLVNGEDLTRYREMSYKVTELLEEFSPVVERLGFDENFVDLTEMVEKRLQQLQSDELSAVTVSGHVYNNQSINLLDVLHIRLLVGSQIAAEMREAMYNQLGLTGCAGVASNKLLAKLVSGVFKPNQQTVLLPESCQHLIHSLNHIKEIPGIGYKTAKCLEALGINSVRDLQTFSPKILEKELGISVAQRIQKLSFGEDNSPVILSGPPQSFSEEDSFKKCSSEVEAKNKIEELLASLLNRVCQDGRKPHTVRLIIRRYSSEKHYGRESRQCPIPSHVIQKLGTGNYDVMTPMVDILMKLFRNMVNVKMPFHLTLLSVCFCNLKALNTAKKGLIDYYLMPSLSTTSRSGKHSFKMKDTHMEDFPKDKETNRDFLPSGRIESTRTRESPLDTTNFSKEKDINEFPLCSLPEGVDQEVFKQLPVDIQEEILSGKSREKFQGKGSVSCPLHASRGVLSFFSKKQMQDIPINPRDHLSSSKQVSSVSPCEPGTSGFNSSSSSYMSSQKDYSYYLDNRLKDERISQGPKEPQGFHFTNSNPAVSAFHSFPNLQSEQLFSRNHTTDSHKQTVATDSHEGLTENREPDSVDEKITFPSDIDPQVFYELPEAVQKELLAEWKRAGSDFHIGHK
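Pol iota at 10 nM preincubated 15 min with compounds at room temperature; reaction started with fluorescent substrate, 50 nM final. Fluorescence read kinetically at 0 and 10 min; buffer-only wells as negative control.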
FEN1 inh – blocks human flap endonuclease 1 | P39748 | Recombinant FEN1 flap cleavage, fluorescence, 15 min | Potency, µM (series often up to 114 µM), inactives show at the highest dose activity change, negative = inhibition, most hits filed as inhibitors | 390,000 tested, 0.35% active; also: % is scaled to controls: 0 for no effect and ±100 for the full control effect; nearly all actives have a fitted effect of over 65% in size
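FEN1 at 10 nM preincubated with compounds 15 min at room temperature, then flap DNA substrate added at 50 nM final. Signal read at 0 and 15 min; concentration-response fitted with four-parameter Hill equation.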
Pol kappa inh-1 – inhibitors of human DNA polymerase kappa; Potency, µM (top dose mostly 107 µM), inactives show top-dose activity, negative = inhibition, hits mostly inhibitors; purified Pol kappa, fluorescent DNA synthesis assay, 10 min; Q9UBT6; 400,000 tested, 0.53% active; also: % is scaled to controls: 0 for no effect and ±100 for the full control effect
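First, compounds were pin-transferred onto 10 nM Pol kappa. After 15 min at room temperature, substrate was added to 50 nM final. Fluorescence was then measured kinetically at 0 and 10 min.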
PGK validate – TbPGK inhibition, hit validation; TbPGK coupled GAPDH assay, Kinase-Glo luminescence; Potency, µM (titrated, usually from 57.5 µM), without a hit: at the top dose activity change, negative = inhibition, actives largely listed as inhibitors; shares compounds with Pol kappa inh-1; AID 686980; 500 tested, 79% active; also: % is scaled to controls: 0 for no effect and ±100 for the full control effect; nearly all actives have a fitted effect of over 65% in size
Pol iota confirm – Confirm cherry-picked inhibitors of human polymerase iota. shares compounds with Pol kappa inh-1. Potency, µM, hits mostly inhibitors. 1,500 tested, 77% active. Pol iota primer extension, TAMRA/BHQ fluorescence
Pol kappa inh-2 – Pol kappa (human) inhibition, cherry-pick confirmation; shares compounds with Pol eta inh-1; purified Pol-kappa, fluorescent strand-displacement substrate; Potency, µM, actives largely listed as inhibitors; 920 tested, 76% active
Pol eta inh-2 – confirmation of human DNA polymerase eta inhibitors. Pol eta primer extension, TAMRA/BHQ fluorescence, 10 min. 2,600 tested, 64% active. shares compounds with Pol eta inh-1. Potency, µM, hits mostly inhibitors
An asterisk follows results filed as active; [ ] = dose if it differs, or a comment. Calls follow the shape of the dose curve; as a rule, active = well fitted curve in the direction sought with a large enough effect; inconclusive = small, poorly fitted or top-dose-only effect, or another doubt; inactive = no such curve, though single readings can be large; an effect the other way counts as inactive or inconclusive. Potency is read from the fitted curve at half-maximal effect.

`CCN(N=O)c1ccc(/C=C/c2ccnc3ccccc23)cc1` gave POLI inh 24%, FEN1 inh 2% and Pol kappa inh-1 -2%.
O=C(Cc1cccs1)N/N=C/C=C/c1ccco1 was read as Pol beta inh 18µM*, TDP1 block 0%, Pol eta inh-1 8.9µM*, POLI inh 28µM*, FEN1 inh -18%, Pol kappa inh-1 79µM*, Pol iota confirm inconclusive, Pol kappa inh-2 30* and Pol eta inh-2 inconclusive.
Screening CCOc1cccc(/C=N/NC(=S)Nc2ccccc2[N+](=O)[O-])c1O returned Pol beta inh 1%, TDP1 block 7%, Pol eta inh-1 -5%, POLI inh -27%, FEN1 inh 1% and Pol kappa inh-1 -11%.
For O=c1cc(-c2ccc(O)cc2)oc2c([C@@H]3O[C@H](CO)[C@@H](O)[C@H](O)[C@H]3O)c(O)c([C@@H]3O[C@H](CO)[C@@H](O)[C@H](O)[C@H]3O)c(O)c12 the results were Pol beta inh -29%, TDP1 block 0%, Pol eta inh-1 -8%, POLI inh -1%, FEN1 inh -11% and Pol kappa inh-1 -19%.
Screening CCN(CC)C(=O)COC(=O)c1cc(-c2ccco2)nc2ccccc12 returned Pol beta inh 28µM*, Pol eta inh-1 40µM*, POLI inh 14µM*, FEN1 inh inconclusive, Pol kappa inh-1 79µM*, Pol iota confirm 47* and Pol eta inh-2 67*.
O=C(CCN1C(=O)/C(=C\c2ccco2)SC1=S)Nc1ccc(C(=O)O)c(O)c1 was read as Pol beta inh 100µM*, Pol eta inh-1 8.9µM*, POLI inh -93%, FEN1 inh 18µM*, Pol kappa inh-1 20µM*, Pol iota confirm 19*, Pol kappa inh-2 4.7* and Pol eta inh-2 5.4*.
`Oc1ccc(C[C@H]2CNCCN2CCc2cccc3ccccc23)cc1` gave TDP1 block inconclusive, Pol eta inh-1 -10%, POLI inh inconclusive, FEN1 inh -19%, Pol kappa inh-1 -14% and PGK validate inconclusive.
For O=C(NCc1cccc(F)c1)c1ccc(CS(=O)c2ccccc2Cl)o1 (stereo not given) the results were Pol beta inh 22%, TDP1 block 5%, Pol eta inh-1 -19%, POLI inh 48%, FEN1 inh -1% and Pol kappa inh-1 3%.
Screening CCOC(=O)C(CS)NCCN[C@@H](CS)C(=O)OCC (stereo not given in full) returned Pol kappa inh-1 0%[19.4 µM].
`O=C1OC(=O)c2c(Cl)c(Cl)c(Cl)c(Cl)c21` gave TDP1 block 6%.
C=C(C)C(=O)Nc1cccc(C2=NOC3(C2)C[C@H](C(N)=O)N(C(=O)c2ccccc2C(=O)c2ccccc2)C3)c1 (stereo not given in full) was read as Pol beta inh 8.9µM*, Pol eta inh-1 5.6µM*, POLI inh 45µM*, FEN1 inh -4%, Pol kappa inh-1 inconclusive, Pol iota confirm 47* and Pol eta inh-2 19*.
Screening O=C1C=C(O)CC(c2ccco2)C1 (stereo not given) returned Pol beta inh 6.3µM*, Pol eta inh-1 3.2µM*, POLI inh 4.5µM*, FEN1 inh inconclusive, Pol kappa inh-1 inconclusive, Pol iota confirm 75*, Pol kappa inh-2 17* and Pol eta inh-2 30*.
For NC(=O)C1Cc2ccccc2CN1S(=O)(=O)c1cccs1 (stereo not given) the results were Pol beta inh 4%, TDP1 block 0%, Pol eta inh-1 -16%, POLI inh 35%, FEN1 inh -7% and Pol kappa inh-1 6%.
`NC(=O)Nc1ccc(/C=C2\C=Cc3ccccc32)cc1` gave POLI inh 5%, FEN1 inh -17% and Pol kappa inh-1 -11%.
`COc1cc(-c2noc(C)c2/C=C/c2ccc(C(=O)O)cc2)cc(OC)c1OC` gave Pol beta inh 14µM*, Pol eta inh-1 13µM*, POLI inh inconclusive, FEN1 inh -5%, Pol kappa inh-1 71µM*, Pol iota confirm 42* and Pol eta inh-2 27*.
COC(=O)C1(Cc2ccc(O)cc2)OC(=O)C(O)=C1c1ccc(O)cc1 (stereo not given) was read as Pol beta inh 20µM*, Pol eta inh-1 11µM*, POLI inh 13µM*, FEN1 inh inconclusive, Pol kappa inh-1 inconclusive, Pol iota confirm 42* and Pol eta inh-2 27*.
COc1cc(-c2noc(C)c2C#CCCN2C(=O)c3ccccc3C2=O)cc(OC)c1OC was read as POLI inh 12%, FEN1 inh 14% and Pol kappa inh-1 5%.
